# Screening data deposited in PubChem by The Scripps Research Institute Molecular Screening Center.
# FBW7 activator – FBW7 E3 ligase activators, primary screen, biochemical, AlphaScreen, human; F-box/WD repeat-containing protein 7 (Homo sapiens), Q969H0; AlphaScreen FBW7–phospho-cyclin E peptide binding, activator screen; normalized activity (activation), % at 26.1 µM; 0.13% of 650,000 active; AID 1259310, 2017; in the data active means normalized activity above about 1.9%;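 further: purified mutant Fbw7 with reduced substrate affinity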
# MITF primary – MITF inhibitors, primary screen, biochemical, AlphaScreen, human. 0.91% of 650,000 active. inhibition, % at 2.6 µM. AlphaScreen MITF homodimerization, bead proximity signal; in the data active means inhibition above about 50%;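 further: 0% = vehicle wells with protein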
# GPR151 ag – activators of human GPR151, primary screen, cell-based, PathHunter beta-arrestin, luminescence | PathHunter beta-arrestin GPR151 cells | activation, % at 11.2 µM | 1% of 650,000 active; in the data active means activation above about 4.9%;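 further: 0% = median of compound wells and 100% = cells with positive control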
# Target sequence (Q8TDV0 whole entry, looked up): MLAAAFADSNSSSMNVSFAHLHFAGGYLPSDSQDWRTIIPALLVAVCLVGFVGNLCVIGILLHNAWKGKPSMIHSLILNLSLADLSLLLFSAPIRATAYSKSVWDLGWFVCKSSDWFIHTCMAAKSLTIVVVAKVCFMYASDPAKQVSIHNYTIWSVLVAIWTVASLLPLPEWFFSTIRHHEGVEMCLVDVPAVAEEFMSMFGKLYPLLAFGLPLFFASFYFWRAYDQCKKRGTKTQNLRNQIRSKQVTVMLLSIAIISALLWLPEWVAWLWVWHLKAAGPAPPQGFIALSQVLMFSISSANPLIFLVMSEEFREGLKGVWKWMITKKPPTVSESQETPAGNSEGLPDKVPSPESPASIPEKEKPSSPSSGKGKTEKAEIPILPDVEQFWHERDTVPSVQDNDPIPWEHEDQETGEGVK
# TEAD-YAP block – TEAD-YAP interaction inhibition, primary screen, TEAD-YAP interaction inhibitor project, luminescence, HEK-TIYL cells. TEAD-Gal4/YAP UAS-luciferase luminescence. inhibition, % at 9.12 µM. 1.4% of 640,000 active. AID 1259422, 2018; in the data active means inhibition above about 32%;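 further: 0% = median of test compound wells and 100% = reference inhibitor wells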
# MITF confirm – MITF inhibitors, retest of hits, confirmation, biochemical, AlphaScreen, triplicate | shares compounds with MITF primary | AlphaScreen MITF homodimerization, biotin/His-MITF beads | inhibition, % at 2.6 µM | 16% of 4,700 active;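 active means inhibition above a cutoff derived from the DMSO control wells, cut at about 28% in these data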;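 further: 0% = MITF dimer wells with DMSO only; inhibitors lower the bead chemiluminescence by keeping MITF from dimerizing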
# AlphaScreen DR – AlphaScreen optical interference compounds, dose response, counter-screen, biochemical, HTS. IC50, µM. shares compounds with MITF primary. 6% of 480 active. AlphaScreen optical interference counterscreen, cell-free; call rule not given here
# AlphaScreen intf2 – AlphaScreen optical interference compounds, counter-screen for MITF inhibitor project, biochemical, triplicate; shares compounds with MITF primary; LysRS AlphaScreen counterscreen, signal interference; inhibition, % at 2.6 µM; 7.6% of 4,700 active;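 active means inhibition above a cutoff derived from the DMSO control wells, cut at about 30% in these data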
# * = called active by the depositor; i = inactive; nt = no result given; ! = a repeat was not active. Compounds with a hit are over-represented: about 3.5% of the library has one in this group of screens.
SMILES,FBW7 activator,MITF primary,GPR151 ag,TEAD-YAP block,MITF confirm,AlphaScreen intf2,others
CCCN1CCCc2cc(CCNS(C)(=O)=O)ccc21,0,51*,-1,-1,-9,-1,
c1ccc2c(CN3CCN(Cc4c[nH]c5ccccc45)CC3)cccc2c1,0,74*,1,18,-7,7,
OC[C@H]1OC([S-])[C@H](O)[C@@H](O)[C@@H]1O.[Au+] (some centres not stated),0,86*,0,15,73*,0,AlphaScreen DR=>6.5
COc1ccc(CN2CCN(CCOc3ccccc3C#N)CC2)c(OC)c1OC,0,69*,0,1,1,20,
COC(=O)CN1C(=O)S/C(=C/c2ccc([N+](=O)[O-])o2)C1=O,0,62*,0,-11,47*,4,AlphaScreen DR=>6.5
COc1ccc(-c2cnn3ccc(NCc4cccnc4)nc23)cc1OC,0,55*,1,17,3,5,
COc1cccc(C2=CC(c3cccc(OC)c3OC)n3nnnc3N2)c1 (configuration not stated),0,-1,0,30,nt,nt,
C=CCNC(=O)N1CCN(Cc2nc3ccccc3n2Cc2ccccc2)CC1,0,78*,2,-13,-4,14,
CNc1oc(-c2ccccc2F)nc1C#N,0,-10,1,-8,nt,nt,
CCCC(=O)N1c2ccccc2NC2=C(C(=O)CCC2)C1c1ccccc1 (configuration not stated),0,2,0,-1,nt,nt,
CCOC(=O)N1CCN(c2nc(C)nc3sc(C)cc23)CC1,0,54*,0,6,5,21,
CCOc1ccc(NC(=O)C2c3ccccc3C(=O)N(Cc3ccc(F)cc3)C2c2ccc(OC)cc2)cc1 (configuration not stated),0,7,0,-7,nt,nt,
COc1cc(-c2[nH]nc3c2C(c2ccccc2[N+](=O)[O-])C(C#N)=C(N)O3)cc(OC)c1OC (configuration not stated),0,1,1,10,nt,nt,
c1coc(CNc2ccc3ncc(-c4ccco4)n3n2)c1,2,56*,0,0,84*,19,AlphaScreen DR=>6.5
Cn1c(N2CCN(S(C)(=O)=O)CC2)nc2ccccc21,0,10,1,-6,nt,nt,
O=C(c1ccc2cc[nH]c2c1)N1CCNCC1,0,-9,-2,0,nt,nt,
CC1CCc2nc(NC(=O)c3cccc([N+](=O)[O-])c3)sc2C1 (configuration not stated),0,-9,-1,-54,nt,nt,
CCOC(=O)C1=CN(c2cc(C)ccc2C)C=C(C(=O)OCC)C1c1ccc2c(c1)OCO2,0,-6,1,6,nt,nt,
O=S(=O)(Nc1ccc2cn[nH]c2c1)c1ccc2ccccc2c1,0,1,1,4,nt,nt,
C/C(=N\NC(=O)c1cnccn1)c1cccs1,0,-366,-2,-14,nt,nt,
c1cc2c(cc1CN1CCN(Cc3ccc4c(c3)OCO4)CC1)OCO2,0,70*,2,2,-1,3,
COc1cc(CN2CCN(Cc3ccccn3)CC2)cc(OC)c1OC,0,79*,-1,-5,1,15,
COc1ccc(C2(O)CSC3=C(C#N)C(c4cccc(Cl)c4)CC(=O)N32)cc1OC (configuration not stated),0,-6,-1,-7,nt,nt,
CCN(CC)c1ccc(/C=C(\C#N)c2ccc([N+](=O)[O-])cc2)cc1Br,0,-2,0,-1,nt,nt,
Cc1nn2c(N)cc(-c3ccccc3)nc2c1-c1ccc(Cl)cc1,0,-22,-1,2,nt,nt,
SMILES,FBW7 activator,MITF primary,GPR151 ag,TEAD-YAP block,MITF confirm,AlphaScreen intf2,others
CC(C)N1CCN(c2ccc(Oc3cc(Nc4ccccc4C(N)=O)c(C(F)(F)F)cn3)cc2)CC1,1,12,-1,14,nt,nt,
O=C(OCCCC(=O)N1CCOCC1)c1cc(-c2ccco2)nc2ccccc12,0,73*,-1,-7,77*,4,AlphaScreen DR=>6.6
C(=N\N1CCOCC1)/c1cccc(Oc2ccccc2)c1,0,70*,1,-34,12,7,
Cc1cccc(N2C(=O)C3C4C=CC(O4)C3C2=O)c1C (configuration not stated),-1,51*,0,6,-1,10,
c1ccc(C(NCc2cccnc2)c2ccccc2)cc1,0,86*,0,1,11,14,
CCOC(=O)C1CCN(Cc2cccc(OC)c2O)CC1,0,19,0,-3,nt,nt,
COc1ccc(O)c(CN[C@H]2C[C@@H](C(=O)NC(C)C)N(Cc3ccc4ccccc4c3)C2)c1,0,-4,0,-1,nt,nt,
CCN1CCN(C/C=C/c2ccccc2OC)CC1,0,51*,0,1,2,-3,
O=C(c1ccc(-c2ccccc2)cc1)N1CCN(Cc2cccc(F)c2)CC1,0,64*,-1,-9,-4,3,
COc1ccc(NC(=O)CN2C(=O)CC(c3ccco3)Sc3ccccc32)cc1OC (configuration not stated),0,1,-1,12,nt,nt,
COc1ccccc1NC(=O)c1cc(Cl)c(Cl)cc1C(=O)O,0,4,0,-2,nt,nt,
Cc1ccc(SCCCCN2CCNCC2)cc1,0,61*,1,-28,27,-3,
COc1ccccc1N1CCN(Cc2cc([N+](=O)[O-])c3cccnc3c2O)CC1,-1,18,-1,14,nt,nt,
O=C(CN1CCCCCC1)NC(c1ccccc1)c1ccccc1,0,54*,0,-2,12,23,
CN1CCN(Cc2cc(Br)c(O)c3ncccc23)CC1,-1,105*,-1,84*,113*,101*,
CC(=O)N1CCc2nc(C)nc(N3CCCC3)c2C1,1,16,-1,-2,nt,nt,
CC(C)c1cc(CNC(=O)c2cc(COc3cccc4cnccc34)on2)on1,0,12,0,15,nt,nt,
CCCN1CCC(N2CCN(S(=O)(=O)c3ccccc3[N+](=O)[O-])CC2)CC1,0,84*,-2,3,12,12,
C=C1c2c(Cl)ccc(O)c2C(O)=C2C(=O)[C@]3(O)C(O)=C(C(N)=O)C(=O)[C@@H](N(C)C)[C@@H]3[C@@H](O)[C@H]12,0,63*,0,5,85*,30*!,AlphaScreen DR=i
COc1ccc(/C=C2\SC(=O)NC2=Nc2ccccc2)cc1,0,20,1,-31,nt,nt,
COC(=O)CCc1cc2c(C)cc(=O)oc2cc1OCc1ccc(C)cc1,0,78*,0,-9,38*,-72,AlphaScreen DR=>6.5
Cc1sc(-c2cnn(-c3ccccc3)c2N)nc1-c1ccccc1,0,3,-1,-14,nt,nt,
